{"source": "paper PMC10480535", "target": "MOB kinase activator 2 (UniProt Q70IA6)", "sequence (Q70IA6 whole entry)": "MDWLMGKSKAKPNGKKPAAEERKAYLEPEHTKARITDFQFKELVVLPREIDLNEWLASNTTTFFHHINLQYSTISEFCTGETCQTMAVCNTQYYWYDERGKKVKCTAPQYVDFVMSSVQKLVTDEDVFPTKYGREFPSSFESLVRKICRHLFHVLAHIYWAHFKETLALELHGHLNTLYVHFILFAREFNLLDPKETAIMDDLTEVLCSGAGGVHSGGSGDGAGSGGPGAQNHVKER", "test": "cross-link between two proteins; cross-linking mass spectrometry; proximity labelling"}
{"substance": "Flotillin-1, O75955", "values": [{"measurement": "listed as a hit", "result": "yes"}]}
